From article PMC7862700, “An all-to-all approach to the identification of sequence-specific readers for epigenetic DNA modifications on cytosine”

How the values were obtained:
Test in all cases: DAPPL (digital affinity profiling via proximity ligation, sequencing); 10 mM Tris-HCl pH 7.5, 50 mM NaCl, 1 mM DTT, 4% glycerol, room temperature, 30 min; GST-TFs on glutathione beads, 16-mer random dsDNA library, 0.1% formaldehyde crosslink after washing; high values mean tight binding
[1] = target: T1, FEV (Homo sapiens, UniProt Q99581 1-238); conditions: protein: recombinant; tags: N-terminal GST; dsDNA, one strand shown
T1 sequence: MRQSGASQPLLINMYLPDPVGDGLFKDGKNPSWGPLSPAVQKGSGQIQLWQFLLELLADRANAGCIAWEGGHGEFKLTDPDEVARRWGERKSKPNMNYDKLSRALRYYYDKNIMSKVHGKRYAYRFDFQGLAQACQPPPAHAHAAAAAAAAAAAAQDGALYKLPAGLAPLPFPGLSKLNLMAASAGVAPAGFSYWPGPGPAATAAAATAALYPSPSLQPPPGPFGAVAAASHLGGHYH
Summary of the method: (§1)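 The binding signal reported is, for every hexamer, its read frequency for a factor over its read frequency for the tag-only sample. Reads came from pools of yeast-expressed, GST-fused human transcription factors on glutathione beads, barcoded with DNA and mixed with that sample, which were incubated with 200 nmole of a random double-stranded 16-mer DNA library in Tris/NaCl/DTT/glycerol buffer at room temperature for 30 min. After washing, the pools were crosslinked with 0.1% formaldehyde, proximity-ligated with BsaI/T4 ligase for 1 h at 37 °C, PCR-amplified and sequenced on an Illumina NextSeq500.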

[2] = target: ETV5 (Homo sapiens, UniProt P41161 1-510); conditions: protein: recombinant; tags: N-terminal GST; dsDNA, one strand shown
Summary of the method: as §1

[3] = target: HSF1 (Homo sapiens, UniProt Q00613 1-529); conditions: protein: recombinant; tags: N-terminal GST; chain copies: 3; dsDNA, one strand shown
Summary of the method: as §1

[4] = target: T2, SPIC (Homo sapiens, UniProt Q8N5J4 1-248); conditions: protein: recombinant; tags: N-terminal GST; dsDNA, one strand shown
T2 sequence: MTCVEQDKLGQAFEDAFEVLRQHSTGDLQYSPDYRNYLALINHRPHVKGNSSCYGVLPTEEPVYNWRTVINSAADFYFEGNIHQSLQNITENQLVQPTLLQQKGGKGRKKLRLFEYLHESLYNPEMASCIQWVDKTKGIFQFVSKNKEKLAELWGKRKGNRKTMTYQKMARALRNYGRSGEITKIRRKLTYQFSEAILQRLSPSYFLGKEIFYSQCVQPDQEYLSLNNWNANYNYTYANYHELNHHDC
Summary of the method: as §1

[5] = target: ELF4 (Homo sapiens, UniProt Q99607 1-663); conditions: protein: recombinant; tags: N-terminal GST; dsDNA, one strand shown
Summary of the method: as §1

[6] = target: T3, ELK4 (Homo sapiens, UniProt P28324-2 1-405); conditions: protein: recombinant; tags: N-terminal GST; dsDNA, one strand shown
T3 sequence: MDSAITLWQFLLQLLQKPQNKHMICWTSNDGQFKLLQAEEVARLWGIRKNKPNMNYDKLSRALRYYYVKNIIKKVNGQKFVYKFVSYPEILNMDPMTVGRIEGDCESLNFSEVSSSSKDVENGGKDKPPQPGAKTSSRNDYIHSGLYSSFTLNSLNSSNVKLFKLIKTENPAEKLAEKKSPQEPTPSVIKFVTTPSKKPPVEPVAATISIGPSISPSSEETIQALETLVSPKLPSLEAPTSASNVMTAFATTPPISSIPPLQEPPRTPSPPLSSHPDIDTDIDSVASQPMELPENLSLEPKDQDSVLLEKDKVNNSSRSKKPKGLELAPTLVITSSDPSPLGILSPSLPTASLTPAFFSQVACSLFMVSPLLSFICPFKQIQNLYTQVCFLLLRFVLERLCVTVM
Summary of the method: as §1

[7] = target: T4, ETV2 (Homo sapiens, UniProt O00321 1-342); conditions: protein: recombinant; tags: N-terminal GST; dsDNA, one strand shown
T4 sequence: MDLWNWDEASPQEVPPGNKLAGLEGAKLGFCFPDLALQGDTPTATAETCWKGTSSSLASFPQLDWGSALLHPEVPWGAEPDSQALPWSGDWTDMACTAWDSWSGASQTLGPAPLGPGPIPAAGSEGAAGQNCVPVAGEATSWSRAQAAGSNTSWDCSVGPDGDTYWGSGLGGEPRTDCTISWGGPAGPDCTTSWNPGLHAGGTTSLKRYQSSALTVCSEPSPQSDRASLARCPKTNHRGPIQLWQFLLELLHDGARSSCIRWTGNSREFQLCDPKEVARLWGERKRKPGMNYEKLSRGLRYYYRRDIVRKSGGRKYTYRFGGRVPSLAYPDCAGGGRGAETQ
Summary of the method: as §1

[8] = target: T5, ELF3 (Homo sapiens, UniProt P78545 1-371); conditions: protein: recombinant; tags: N-terminal GST; dsDNA, one strand shown
T5 sequence: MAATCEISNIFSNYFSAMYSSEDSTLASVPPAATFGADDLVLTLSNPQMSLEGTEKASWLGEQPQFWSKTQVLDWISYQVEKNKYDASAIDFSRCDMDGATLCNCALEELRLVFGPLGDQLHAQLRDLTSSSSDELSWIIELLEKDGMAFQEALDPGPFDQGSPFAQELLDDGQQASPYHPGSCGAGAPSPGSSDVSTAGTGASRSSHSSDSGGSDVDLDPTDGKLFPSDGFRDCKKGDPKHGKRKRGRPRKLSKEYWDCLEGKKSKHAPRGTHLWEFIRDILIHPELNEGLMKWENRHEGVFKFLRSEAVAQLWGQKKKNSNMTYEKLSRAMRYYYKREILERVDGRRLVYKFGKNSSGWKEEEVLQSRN
Summary of the method: as §1

[9] = target: CRX (Homo sapiens, UniProt O43186 1-299); conditions: protein: recombinant; tags: N-terminal GST; dsDNA, one strand shown
Summary of the method: as §1

[10] = target: ETV1 (Homo sapiens, UniProt P50549 1-477); conditions: protein: recombinant; tags: N-terminal GST; dsDNA, one strand shown
Summary of the method: as §1

[11] = target: T6, ERF (Homo sapiens, UniProt P50548 1-548); conditions: protein: recombinant; tags: N-terminal GST; dsDNA, one strand shown
T6 sequence: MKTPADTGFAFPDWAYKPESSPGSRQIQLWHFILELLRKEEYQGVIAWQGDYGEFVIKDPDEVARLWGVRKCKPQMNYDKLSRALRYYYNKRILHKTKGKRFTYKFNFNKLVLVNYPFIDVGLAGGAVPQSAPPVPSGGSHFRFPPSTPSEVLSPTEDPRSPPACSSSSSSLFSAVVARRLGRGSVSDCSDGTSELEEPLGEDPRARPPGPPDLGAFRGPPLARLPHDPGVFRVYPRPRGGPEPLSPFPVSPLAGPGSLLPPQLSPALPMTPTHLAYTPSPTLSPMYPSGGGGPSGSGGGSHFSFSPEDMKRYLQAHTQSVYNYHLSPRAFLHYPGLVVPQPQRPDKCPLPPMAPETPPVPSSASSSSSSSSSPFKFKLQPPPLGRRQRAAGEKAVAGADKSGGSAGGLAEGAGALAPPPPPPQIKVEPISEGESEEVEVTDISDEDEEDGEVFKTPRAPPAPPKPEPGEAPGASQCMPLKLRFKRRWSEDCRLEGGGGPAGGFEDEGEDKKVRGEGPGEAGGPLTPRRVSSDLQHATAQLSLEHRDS
Summary of the method: as §1

[12] = target: T7, ETV3L (Homo sapiens, UniProt Q6ZN32 1-361); conditions: protein: recombinant; tags: N-terminal GST; dsDNA, one strand shown
T7 sequence: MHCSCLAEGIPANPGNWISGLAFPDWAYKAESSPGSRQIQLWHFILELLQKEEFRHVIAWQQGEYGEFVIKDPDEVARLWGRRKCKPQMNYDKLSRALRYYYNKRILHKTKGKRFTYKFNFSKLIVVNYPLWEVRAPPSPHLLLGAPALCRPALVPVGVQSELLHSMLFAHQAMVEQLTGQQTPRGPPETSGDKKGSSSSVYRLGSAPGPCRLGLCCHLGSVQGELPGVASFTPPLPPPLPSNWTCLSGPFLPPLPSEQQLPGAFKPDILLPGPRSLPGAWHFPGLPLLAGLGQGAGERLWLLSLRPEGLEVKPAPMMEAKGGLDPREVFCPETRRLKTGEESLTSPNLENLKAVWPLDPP
Summary of the method: as §1

[13] = target: T8, ETS2 (Homo sapiens, UniProt P15036 1-469); conditions: protein: recombinant; tags: N-terminal GST; dsDNA, one strand shown
T8 sequence: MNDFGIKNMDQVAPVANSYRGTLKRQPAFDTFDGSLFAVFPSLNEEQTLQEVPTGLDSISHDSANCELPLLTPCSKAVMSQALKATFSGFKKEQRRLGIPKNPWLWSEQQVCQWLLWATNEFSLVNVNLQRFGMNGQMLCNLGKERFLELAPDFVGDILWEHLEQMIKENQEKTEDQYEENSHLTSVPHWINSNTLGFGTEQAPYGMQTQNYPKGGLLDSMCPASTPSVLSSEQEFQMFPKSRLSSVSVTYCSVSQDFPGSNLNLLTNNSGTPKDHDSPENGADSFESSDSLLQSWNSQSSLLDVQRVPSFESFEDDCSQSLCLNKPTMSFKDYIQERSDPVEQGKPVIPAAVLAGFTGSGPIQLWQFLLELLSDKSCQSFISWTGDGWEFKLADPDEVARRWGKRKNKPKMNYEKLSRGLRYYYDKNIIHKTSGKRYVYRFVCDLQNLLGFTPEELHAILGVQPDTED
Summary of the method: as §1

[14] = target: T9, SPDEF (Homo sapiens, UniProt O95238 1-335); conditions: protein: recombinant; tags: N-terminal GST; dsDNA, one strand shown
T9 sequence: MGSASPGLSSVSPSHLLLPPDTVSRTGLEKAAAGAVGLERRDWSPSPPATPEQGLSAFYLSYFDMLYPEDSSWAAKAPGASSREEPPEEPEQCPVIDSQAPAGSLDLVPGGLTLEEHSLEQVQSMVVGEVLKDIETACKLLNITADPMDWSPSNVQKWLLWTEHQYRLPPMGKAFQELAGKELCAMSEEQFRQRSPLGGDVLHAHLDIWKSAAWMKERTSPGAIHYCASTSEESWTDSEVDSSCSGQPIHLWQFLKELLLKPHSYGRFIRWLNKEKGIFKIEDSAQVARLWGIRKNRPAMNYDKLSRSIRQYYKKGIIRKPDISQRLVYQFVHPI
Summary of the method: as §1

[15] = target: T10, ETV7 (Homo sapiens, UniProt Q9Y603 1-341); conditions: protein: recombinant; tags: N-terminal GST; dsDNA, one strand shown
T10 sequence: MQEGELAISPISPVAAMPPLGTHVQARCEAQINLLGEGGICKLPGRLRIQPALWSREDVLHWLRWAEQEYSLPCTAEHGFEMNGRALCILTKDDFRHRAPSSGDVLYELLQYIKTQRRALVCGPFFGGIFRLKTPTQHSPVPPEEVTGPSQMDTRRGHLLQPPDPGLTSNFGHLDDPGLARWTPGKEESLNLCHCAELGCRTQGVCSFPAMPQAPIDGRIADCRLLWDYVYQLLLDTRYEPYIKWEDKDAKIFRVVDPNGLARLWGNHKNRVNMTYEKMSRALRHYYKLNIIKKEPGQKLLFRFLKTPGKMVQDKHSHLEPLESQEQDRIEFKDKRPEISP
Summary of the method: as §1

[16] = target: T11, ELF5 (Homo sapiens, UniProt Q9UKW6-2 1-255); conditions: protein: recombinant; tags: N-terminal GST; dsDNA, one strand shown
T11 sequence: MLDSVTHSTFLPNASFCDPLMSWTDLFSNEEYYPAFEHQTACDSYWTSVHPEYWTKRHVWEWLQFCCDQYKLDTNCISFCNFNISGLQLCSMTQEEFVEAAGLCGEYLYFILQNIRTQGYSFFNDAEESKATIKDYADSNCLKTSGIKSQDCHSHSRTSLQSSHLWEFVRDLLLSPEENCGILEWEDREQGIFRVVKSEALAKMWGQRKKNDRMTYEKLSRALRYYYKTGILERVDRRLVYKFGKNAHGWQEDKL
Summary of the method: as §1

[17] = target: T12, ETV3 (Homo sapiens, UniProt P41162-2 1-143); conditions: protein: recombinant; tags: N-terminal GST; dsDNA, one strand shown
T12 sequence: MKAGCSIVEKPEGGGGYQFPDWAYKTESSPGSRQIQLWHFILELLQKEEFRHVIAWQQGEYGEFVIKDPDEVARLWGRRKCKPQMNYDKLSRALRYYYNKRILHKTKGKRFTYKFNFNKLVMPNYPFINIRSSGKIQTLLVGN
Summary of the method: as §1

[18] = target: ETV6 (Homo sapiens, UniProt P41212 1-452); conditions: protein: recombinant; tags: N-terminal GST; dsDNA, one strand shown
Summary of the method: as §1

Chain of ETV1 (P50549 whole entry): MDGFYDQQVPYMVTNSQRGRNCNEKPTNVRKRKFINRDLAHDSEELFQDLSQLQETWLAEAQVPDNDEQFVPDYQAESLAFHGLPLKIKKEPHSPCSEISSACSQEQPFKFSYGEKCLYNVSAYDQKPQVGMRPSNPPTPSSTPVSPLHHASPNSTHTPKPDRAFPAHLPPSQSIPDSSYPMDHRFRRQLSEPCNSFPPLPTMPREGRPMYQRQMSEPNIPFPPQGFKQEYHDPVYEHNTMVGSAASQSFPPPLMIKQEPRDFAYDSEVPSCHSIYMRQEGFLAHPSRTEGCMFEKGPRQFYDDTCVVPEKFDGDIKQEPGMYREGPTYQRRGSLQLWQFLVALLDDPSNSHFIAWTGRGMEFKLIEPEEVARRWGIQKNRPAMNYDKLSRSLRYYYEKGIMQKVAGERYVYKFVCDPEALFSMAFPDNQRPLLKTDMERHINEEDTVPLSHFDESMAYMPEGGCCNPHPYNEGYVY
Chain of CRX (O43186 whole entry): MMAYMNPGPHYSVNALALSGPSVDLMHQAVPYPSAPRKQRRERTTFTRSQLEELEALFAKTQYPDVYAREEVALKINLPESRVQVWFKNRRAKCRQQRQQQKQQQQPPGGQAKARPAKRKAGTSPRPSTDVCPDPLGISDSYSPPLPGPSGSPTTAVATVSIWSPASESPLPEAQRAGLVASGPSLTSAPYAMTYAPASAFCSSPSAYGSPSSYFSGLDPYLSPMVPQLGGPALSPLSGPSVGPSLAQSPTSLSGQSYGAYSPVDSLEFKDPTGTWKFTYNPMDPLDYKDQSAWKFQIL
Chain of ETV6 (P41212 whole entry): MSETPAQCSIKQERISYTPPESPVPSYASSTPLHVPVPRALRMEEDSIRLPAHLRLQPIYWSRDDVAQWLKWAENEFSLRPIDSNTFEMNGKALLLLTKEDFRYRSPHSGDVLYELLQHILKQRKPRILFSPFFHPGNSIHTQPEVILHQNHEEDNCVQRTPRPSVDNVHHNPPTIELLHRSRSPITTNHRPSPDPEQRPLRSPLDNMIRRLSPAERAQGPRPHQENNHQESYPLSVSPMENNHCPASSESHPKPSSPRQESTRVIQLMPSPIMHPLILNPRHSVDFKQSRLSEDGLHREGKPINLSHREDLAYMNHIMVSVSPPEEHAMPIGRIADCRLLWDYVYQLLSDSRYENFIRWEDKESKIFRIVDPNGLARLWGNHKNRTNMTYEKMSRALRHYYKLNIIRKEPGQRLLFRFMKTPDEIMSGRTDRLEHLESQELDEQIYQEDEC
Chain of HSF1 (Q00613 whole entry): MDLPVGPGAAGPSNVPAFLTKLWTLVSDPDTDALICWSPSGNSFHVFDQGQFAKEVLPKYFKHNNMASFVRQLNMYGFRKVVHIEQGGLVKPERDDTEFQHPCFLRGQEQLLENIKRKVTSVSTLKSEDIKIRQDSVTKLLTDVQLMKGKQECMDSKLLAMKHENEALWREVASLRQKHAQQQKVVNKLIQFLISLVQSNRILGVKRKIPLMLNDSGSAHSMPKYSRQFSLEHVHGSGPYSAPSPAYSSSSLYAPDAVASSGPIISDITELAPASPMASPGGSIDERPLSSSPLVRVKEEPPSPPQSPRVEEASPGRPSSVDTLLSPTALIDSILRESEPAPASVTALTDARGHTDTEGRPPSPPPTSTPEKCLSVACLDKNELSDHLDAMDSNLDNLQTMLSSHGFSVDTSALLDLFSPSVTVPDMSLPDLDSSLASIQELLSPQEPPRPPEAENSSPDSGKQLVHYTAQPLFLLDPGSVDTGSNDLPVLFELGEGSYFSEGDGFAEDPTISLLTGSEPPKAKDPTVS
Chain of ELF4 (Q99607 whole entry): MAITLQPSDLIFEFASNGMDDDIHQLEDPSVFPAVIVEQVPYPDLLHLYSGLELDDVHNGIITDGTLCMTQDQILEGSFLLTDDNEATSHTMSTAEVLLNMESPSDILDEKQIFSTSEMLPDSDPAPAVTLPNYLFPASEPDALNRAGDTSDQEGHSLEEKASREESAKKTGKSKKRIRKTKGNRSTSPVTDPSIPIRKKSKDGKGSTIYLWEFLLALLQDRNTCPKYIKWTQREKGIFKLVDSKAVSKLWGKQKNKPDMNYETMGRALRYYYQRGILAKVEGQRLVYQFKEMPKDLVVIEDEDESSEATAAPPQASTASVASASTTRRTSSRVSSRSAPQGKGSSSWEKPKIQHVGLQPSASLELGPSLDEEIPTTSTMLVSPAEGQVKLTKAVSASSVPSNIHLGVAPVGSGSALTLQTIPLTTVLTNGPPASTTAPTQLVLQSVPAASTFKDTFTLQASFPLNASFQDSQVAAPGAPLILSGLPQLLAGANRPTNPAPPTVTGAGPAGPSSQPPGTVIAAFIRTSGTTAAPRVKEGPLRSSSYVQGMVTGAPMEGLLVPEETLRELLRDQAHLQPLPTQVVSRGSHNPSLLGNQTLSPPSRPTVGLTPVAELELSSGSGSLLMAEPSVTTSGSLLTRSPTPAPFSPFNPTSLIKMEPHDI
Chain of ETV5 (P41161 whole entry): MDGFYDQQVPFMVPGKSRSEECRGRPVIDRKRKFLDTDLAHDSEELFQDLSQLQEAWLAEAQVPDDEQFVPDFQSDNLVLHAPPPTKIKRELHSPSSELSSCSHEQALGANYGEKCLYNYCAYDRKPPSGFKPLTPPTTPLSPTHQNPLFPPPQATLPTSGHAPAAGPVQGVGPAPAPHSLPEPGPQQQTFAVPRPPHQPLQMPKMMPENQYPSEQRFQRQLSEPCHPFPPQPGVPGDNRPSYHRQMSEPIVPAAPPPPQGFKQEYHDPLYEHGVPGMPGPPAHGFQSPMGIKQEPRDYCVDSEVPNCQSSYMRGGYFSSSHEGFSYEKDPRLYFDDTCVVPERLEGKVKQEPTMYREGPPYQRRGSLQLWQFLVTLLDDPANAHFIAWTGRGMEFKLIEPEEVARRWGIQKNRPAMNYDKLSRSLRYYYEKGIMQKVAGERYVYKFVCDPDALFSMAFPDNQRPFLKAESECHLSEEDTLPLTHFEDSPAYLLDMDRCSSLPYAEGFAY

## TTTCGG
[1]
  binding signal: 1.15 fold enrichment (6-mer frequency, TF over GST control)
[2]
  binding signal: 1.13 fold enrichment (6-mer frequency, TF over GST control)
[3]
  binding signal: 1.39 fold enrichment (6-mer frequency, TF over GST control)
[4]
  binding signal: 1.05 fold enrichment (6-mer frequency, TF over GST control)
[5]
  binding signal: 1.21 fold enrichment (6-mer frequency, TF over GST control)
[6]
  binding signal: 1.14 fold enrichment (6-mer frequency, TF over GST control)
[7]
  binding signal: 1.16 fold enrichment (6-mer frequency, TF over GST control)
[8]
  binding signal: 1.22 fold enrichment (6-mer frequency, TF over GST control)
[9]
  binding signal: 1.25 fold enrichment (6-mer frequency, TF over GST control)
[10]
  binding signal: 1.31 fold enrichment (6-mer frequency, TF over GST control)
[11]
  binding signal: 1.17 fold enrichment (6-mer frequency, TF over GST control)
[12]
  binding signal: 1.22 fold enrichment (6-mer frequency, TF over GST control)
[13]
  binding signal: 1.24 fold enrichment (6-mer frequency, TF over GST control)
[14]
  binding signal: 1.21 fold enrichment (6-mer frequency, TF over GST control)
[15]
  binding signal: 1.28 fold enrichment (6-mer frequency, TF over GST control)
[16]
  binding signal: 1.21 fold enrichment (6-mer frequency, TF over GST control)
[17]
  binding signal: 1.16 fold enrichment (6-mer frequency, TF over GST control)
[18]
  binding signal: 1.19 fold enrichment (6-mer frequency, TF over GST control)
